Source: PubChem BioAssay (EPA / NIEHS)
Calls of active or inactive are those of the source. How the source made its calls: active means hit-call score of the fitted dose curve at least 0.9, where 1 is the maximum; inactive means score below 0.9.

Columns and labels:
Conditions in all cases: mRNA level, 48 h; actives raise or lower the signal
[1] = read-out: CYP2C9 (gene 1559); assay: LTEA_HepaRG_CYP2C9: Life Technologies and Expression Analysis (LTEA) Assay for CYP2C9 using HepaRG (AID 2283484)
Outline: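 CYP2C9 transcript level, quantified by TaqMan qRT-PCR against three housekeeping genes, was fitted bidirectionally relative to 0.5% DMSO. HepaRG cultures were treated 48 h, in duplicate, at eight half-log concentrations topping at 100 uM.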

[2] = read-out: CYP2E1 (gene 1571); assay: LTEA_HepaRG_CYP2E1: Life Technologies and Expression Analysis (LTEA) Assay for CYP2E1 using HepaRG (AID 2283485)
Outline: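 CYP2E1 transcript measured by Fluidigm qRT-PCR against three housekeeping genes in human HepaRG cells treated 48 h (top 100 uM, half-log steps, 0.5% DMSO vehicle). Gain or loss fitted relative to DMSO baseline.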

[3] = read-out: CYP4A11 (gene 1579); assay: LTEA_HepaRG_CYP4A11: Life Technologies and Expression Analysis (LTEA) Assay for CYP4A11 using HepaRG (AID 2283486)
Outline: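 Differentiated HepaRG cells, serum-free induction medium, exposed 48 h in duplicate to 8-point half-log series from 100 uM in 0.5% DMSO. CYP4A11 mRNA measured by qRT-PCR, normalized to ACTB, GAPDH, POLR2A; bidirectional fit versus DMSO.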

[4] = read-out: Cytochrome P450 3A4 (Homo sapiens) (UniProt P08684); assay: LTEA_HepaRG_CYP3A4: Life Technologies and Expression Analysis (LTEA) Assay for CYP3A4 using HepaRG (AID 2283487)
Outline: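 HepaRG, 48 h exposure, 8-pt CRC from 100 uM (half-log), 0.5% DMSO, duplicates; serum-free induction medium. Readout: CYP3A4 mRNA, qRT-PCR, ACTB/GAPDH/POLR2A normalization. Bidirectional fit vs DMSO.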

[5] = read-out: DNA damage-inducible transcript 3 (DDIT3), DDIT3 (gene 1649); assay: LTEA_HepaRG_DDIT3: Life Technologies and Expression Analysis (LTEA) Assay for DNA damage-inducible transcript 3 (DDIT3) using HepaRG (AID 2283488)
Outline: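 DDIT3 transcript was quantified by qRT-PCR with ACTB/GAPDH/POLR2A normalization after 48 h chemical treatment of differentiated HepaRG cells in 0.5% DMSO. Dosing was eight-point, half-log, top 100 uM, duplicate wells. Curves fitted bidirectionally versus DMSO.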

[6] = read-out: Early growth response protein 1 (EGR1) transcription factor, EGR1 (gene 1958); assay: LTEA_HepaRG_EGR1: Life Technologies and Expression Analysis (LTEA) Assay for Early growth response protein 1 (EGR1) transcription factor using HepaRG (AID 2283490)
Outline: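 EGR1 transcript levels quantified by qRT-PCR (Fluidigm arrays) against three housekeeping genes after 48 h chemical exposure of HepaRG cells. Eight-point half-log series topping at 100 uM, 0.5% DMSO vehicle, analyzed for gain or loss.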

[7] = read-out: Ezrin (EZR), EZR (gene 7430); assay: LTEA_HepaRG_EZR: Life Technologies and Expression Analysis (LTEA) Assay for Ezrin (EZR) using HepaRG (AID 2283491)
Outline: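 Read-out is EZR transcript level by qRT-PCR, normalized to three housekeeping genes and fitted bidirectionally against the DMSO control. Human HepaRG cells received test chemicals for 48 h at eight half-log concentrations up to 100 uM in 0.5% DMSO.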

[8] = read-out: Cytochrome P450 3A7 (Homo sapiens) (UniProt P24462); assay: LTEA_HepaRG_CYP3A7: Life Technologies and Expression Analysis (LTEA) Assay for CYP3A7 using HepaRG (AID 2283492)
Outline: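 HepaRG cells plated 48 h, then dosed in serum-free induction medium for 48 h at 8 concentrations (top 100 uM, half-log steps, 0.5% DMSO). CYP3A7 mRNA by qRT-PCR, normalised to ACTB/GAPDH/POLR2A; bidirectional fit versus DMSO.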

[9] = read-out: CYP3A5 (gene 1577); assay: LTEA_HepaRG_CYP3A5: Life Technologies and Expression Analysis (LTEA) Assay for CYP3A5 using HepaRG (AID 2283493)
Outline: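 mRNA levels were quantified by qRT-PCR on Fluidigm arrays and normalized to three housekeeping genes. Differentiated HepaRG cells received 48 h exposure (top 100 uM, half-log steps, 0.5% DMSO vehicle, duplicate); bidirectional fitting versus DMSO.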

[10] = read-out: Fatty Acid-Binding Protein 1 (FABP1), FABP1 (gene 2168); assay: LTEA_HepaRG_FABP1: Life Technologies and Expression Analysis (LTEA) Assay for Fatty Acid-Binding Protein 1 (FABP1) using HepaRG (AID 2283494)
Outline: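 FABP1 expression by TaqMan qRT-PCR, normalised to three housekeeping genes, in HepaRG cells after 48 h chemical treatment. Eight-point half-log series topping at 100 uM in 0.5% DMSO, duplicates; gain or loss fitted relative to vehicle.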

[11] = read-out: Cytochrome P450 4A22 (Homo sapiens) (UniProt Q5TCH4); assay: LTEA_HepaRG_CYP4A22: Life Technologies and Expression Analysis (LTEA) Assay for Cytochrome P450 4A22 (CYP4A22) using HepaRG (AID 2283495)
Outline: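 qRT-PCR of CYP4A22 mRNA (Fluidigm TaqMan, normalized to three housekeeping genes) after 48 h chemical exposure of HepaRG cells; 8-point half-log series, top 100 uM, 0.5% DMSO vehicle. Bidirectional curve fitting vs DMSO baseline.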

[12] = read-out: Cytochrome P450 7A1 (Homo sapiens) (UniProt P22680); assay: LTEA_HepaRG_CYP7A1: Life Technologies and Expression Analysis (LTEA) Assay for Cytochrome P450 7A1 (CYP7A1) using HepaRG (AID 2283496)
Outline: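 HepaRG, 48 h exposure, 8-pt half-log series from 100 uM, 0.5% DMSO vehicle, duplicates. Readout: TaqMan qRT-PCR mRNA vs three housekeeping genes; bidirectional curve fit against DMSO baseline.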

[13] = read-out: Glutathione S-Transferase (GSTA2), GSTA2 (gene 2939); assay: LTEA_HepaRG_GSTA2: Life Technologies and Expression Analysis (LTEA) Assay for Glutathione S-Transferase (GSTA2) using HepaRG (AID 2283497)
Outline: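 GSTA2 transcript levels came from Fluidigm TaqMan qRT-PCR normalized to three housekeeping genes, fitted in both directions against DMSO. HepaRG cultures received chemicals for 48 h in serum-free induction medium (0.5% DMSO), 8 half-log concentrations up to 100 uM, duplicate.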

[14] = read-out: Glutamate-cysteine ligase catalytic (GCLC), GCLC (gene 2729); assay: LTEA_HepaRG_GCLC: Life Technologies and Expression Analysis (LTEA) Assay for Glutamate-cysteine ligase catalytic (GCLC) using HepaRG (AID 2283498)
Outline: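 Expression by TaqMan qRT-PCR, normalized to three housekeeping genes (ACTB, GAPDH, POLR2A), with up- or down-regulation fitted against DMSO. HepaRG cells dosed in duplicate for 48 h with 8 half-log concentrations up to 100 uM, vehicle 0.5% DMSO.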

[15] = read-out: growth arrest and DNA damage 45 (GADD45G), GADD45G (gene 10912); assay: LTEA_HepaRG_GADD45G: Life Technologies and Expression Analysis (LTEA) Assay for growth arrest and DNA damage 45 (GADD45G) using HepaRG (AID 2283499)
Outline: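 Differentiated human HepaRG cells in serum-free induction medium were exposed for 48 h to 8 half-log concentrations up to 100 uM in 0.5% DMSO, in duplicate. GADD45G mRNA was measured by TaqMan qRT-PCR, normalised to ACTB, GAPDH and POLR2A, and fitted bidirectionally against DMSO.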

[16] = read-out: Glutamate-cysteine ligase regulatory (GCLM), GCLM (gene 2730); assay: LTEA_HepaRG_GCLM: Life Technologies and Expression Analysis (LTEA) Assay for Glutamate-cysteine ligase regulatory (GCLM) using HepaRG (AID 2283500)
Outline: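 GCLM expression quantified by qRT-PCR, normalized to three housekeeping genes, after 48 h chemical treatment of HepaRG cells in duplicate at 8 concentrations (top 100 uM, half-log steps, 0.5% DMSO). Changes fitted both directions against vehicle.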

[17] = read-out: Glutathione S-transferase M3 (GSTM3), GSTM3 (gene 2947); assay: LTEA_HepaRG_GSTM3: Life Technologies and Expression Analysis (LTEA) Assay for Glutathione S-transferase M3 (GSTM3) using HepaRG (AID 2283501)
Outline: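 Differentiated HepaRG cells in serum-free induction medium were exposed in duplicate for 48 h to 8 half-log concentrations up to 100 uM in 0.5% DMSO. GSTM3 mRNA was measured by TaqMan qRT-PCR, normalized to ACTB/GAPDH/POLR2A, and fitted bidirectionally versus DMSO.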

[18] = read-out: Heat shock 70 kDa protein 1 (HSPA1A), gene 3303; assay: LTEA_HepaRG_HSPA1A: Life Technologies and Expression Analysis (LTEA) Assay for Heat shock 70 kDa protein 1 (HSPA1A) using HepaRG (AID 2283502)
Outline: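 HSPA1A expression measured by qRT-PCR with ACTB/GAPDH/POLR2A normalization; curves fitted in both directions relative to DMSO vehicle. Exposure: 48 h in HepaRG cells, duplicate 8-point half-log series from 100 uM, 0.5% DMSO, serum-free induction medium.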

[19] = read-out: Hypoxia-inducible factor 1-alpha (Homo sapiens) (UniProt Q16665); assay: LTEA_HepaRG_HIF1A: Life Technologies and Expression Analysis (LTEA) Assay for Hypoxia-inducible factor 1 (HIF1A) Trancription factor using HepaRG (AID 2283503)
Outline: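 HIF1A transcript level read by qRT-PCR (ACTB, GAPDH, POLR2A normalization) after 48 h chemical exposure of HepaRG cultures. Eight half-log concentrations, top 100 uM, 0.5% DMSO vehicle, duplicates; bidirectional curve fit against DMSO baseline.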

[20] = read-out: Pro-epidermal growth factor (Homo sapiens) (UniProt P01133); assay: LTEA_HepaRG_EGF: Life Technologies and Expression Analysis (LTEA) Assay for Epidermal growth factor (EGF) using HepaRG (AID 2283489)
Outline: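 Differentiated human HepaRG cells, plated 48 h then switched to serum-free induction medium, were exposed for 48 h to test chemicals (8-point half-log series, top 100 uM, 0.5% DMSO). EGF mRNA was quantified by qRT-PCR, normalized to ACTB, GAPDH, POLR2A.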

Measured: AC50

Sequence of Cytochrome P450 3A4 (Homo sapiens) (P08684 whole entry, looked up): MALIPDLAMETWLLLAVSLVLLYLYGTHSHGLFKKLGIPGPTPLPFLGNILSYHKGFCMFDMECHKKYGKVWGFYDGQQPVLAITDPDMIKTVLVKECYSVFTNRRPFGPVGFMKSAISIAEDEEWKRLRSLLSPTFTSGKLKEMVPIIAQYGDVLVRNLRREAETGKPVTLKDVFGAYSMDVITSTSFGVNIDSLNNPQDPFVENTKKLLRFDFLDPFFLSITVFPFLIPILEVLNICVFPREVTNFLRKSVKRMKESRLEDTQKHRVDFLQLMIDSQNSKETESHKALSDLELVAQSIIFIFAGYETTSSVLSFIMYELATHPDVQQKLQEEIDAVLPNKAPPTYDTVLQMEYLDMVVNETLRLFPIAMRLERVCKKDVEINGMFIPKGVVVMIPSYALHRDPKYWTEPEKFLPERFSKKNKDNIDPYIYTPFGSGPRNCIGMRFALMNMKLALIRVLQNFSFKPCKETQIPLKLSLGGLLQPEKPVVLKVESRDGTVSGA
Sequence of Hypoxia-inducible factor 1-alpha (Homo sapiens) (Q16665 whole entry, looked up): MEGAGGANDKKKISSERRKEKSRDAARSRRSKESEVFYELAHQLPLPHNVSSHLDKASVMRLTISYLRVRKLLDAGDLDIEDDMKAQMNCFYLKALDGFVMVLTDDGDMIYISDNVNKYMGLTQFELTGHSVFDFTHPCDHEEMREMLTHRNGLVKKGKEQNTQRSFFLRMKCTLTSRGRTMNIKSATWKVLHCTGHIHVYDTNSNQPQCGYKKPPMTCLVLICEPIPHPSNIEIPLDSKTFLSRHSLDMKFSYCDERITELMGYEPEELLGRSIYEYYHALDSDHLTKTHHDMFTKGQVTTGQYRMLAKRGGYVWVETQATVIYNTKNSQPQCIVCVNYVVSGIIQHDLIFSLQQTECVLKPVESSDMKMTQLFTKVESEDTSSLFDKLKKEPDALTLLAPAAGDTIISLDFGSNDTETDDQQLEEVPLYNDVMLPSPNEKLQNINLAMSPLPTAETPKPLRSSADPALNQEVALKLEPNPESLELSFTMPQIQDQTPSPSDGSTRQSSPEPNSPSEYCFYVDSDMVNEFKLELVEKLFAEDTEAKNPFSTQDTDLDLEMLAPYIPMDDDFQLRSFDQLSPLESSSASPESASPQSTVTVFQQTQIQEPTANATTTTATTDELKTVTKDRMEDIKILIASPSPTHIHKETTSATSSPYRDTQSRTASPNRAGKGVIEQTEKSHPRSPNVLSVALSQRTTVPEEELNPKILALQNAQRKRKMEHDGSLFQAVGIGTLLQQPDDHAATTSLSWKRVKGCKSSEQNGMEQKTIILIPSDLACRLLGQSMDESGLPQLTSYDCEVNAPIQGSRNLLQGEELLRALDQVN
Sequence of Cytochrome P450 3A7 (Homo sapiens) (P24462 whole entry, looked up): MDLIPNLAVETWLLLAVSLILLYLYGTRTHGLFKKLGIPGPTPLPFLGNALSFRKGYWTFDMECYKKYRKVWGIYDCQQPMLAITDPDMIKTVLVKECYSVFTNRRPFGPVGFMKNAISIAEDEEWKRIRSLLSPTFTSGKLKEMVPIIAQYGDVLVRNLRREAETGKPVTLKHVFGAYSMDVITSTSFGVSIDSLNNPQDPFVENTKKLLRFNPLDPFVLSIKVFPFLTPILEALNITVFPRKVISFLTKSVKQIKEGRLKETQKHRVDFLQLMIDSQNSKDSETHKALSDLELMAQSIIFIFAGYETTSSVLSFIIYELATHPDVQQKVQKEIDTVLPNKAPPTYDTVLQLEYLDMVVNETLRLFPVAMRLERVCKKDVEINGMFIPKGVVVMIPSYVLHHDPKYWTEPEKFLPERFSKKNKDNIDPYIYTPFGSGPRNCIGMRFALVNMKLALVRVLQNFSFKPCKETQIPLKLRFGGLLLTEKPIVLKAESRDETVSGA

COc1ccc(C(=CC(=O)N2CCOCC2)c2ccc(Cl)cc2)cc1OC
active: [2] 15.3 µM | [3] 59 µM | [4] 9.63 µM | [11] 50 µM
not listed: [20]
inactive: all other assays above

CC1=NNC(=O)N(/N=C/c2cccnc2)C1
inactive: all assays above

CC(=NC#N)N(C)Cc1ccc(Cl)nc1
active: [4] 50 µM | [8] 50 µM
not listed: [11]
inactive: all other assays above

C[N+]1(C)CCCCC1
inactive: all assays above

C#CCC1=C(C)C(OC(=O)C2C(C=C(C)C)C2(C)C)CC1=O (stereo unspecified)
active: [2] 73.3 µM | [3] 49.8 µM | [6] 49.8 µM | [10] 49.8 µM | [11] 81.5 µM
not listed: [20]
inactive: all other assays above

CCOP(=S)(OCC)OC(Cl)C(Cl)(Cl)Cl (stereo unspecified)
active: [4] 50 µM
not listed: [20]
inactive: all other assays above
